# DT40 TDP1 CPT – growth inhibition of DT40 Tdp1-/-;hTDP1 cells with camptothecin (screen for TDP1 inhibitors). 12% of 420,000 active. chicken DT40 Tdp1-/-;hTDP1 cells + 20 nM CPT, ATP luminescence, 48 h. Potency, µM (titrated, usually from 46.2 µM), for inactives: at the top dose activity change, negative = growth inhibition, hits mostly inhibitors; further: potency means the concentration at half of the fitted maximal effect; nearly all actives have a fitted effect of over 55% in size
#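 Cell growth measured by CellTiter-Glo luminescence after a minimum 48 h, 37 C compound exposure with 20 nM CPT in Tdp1-knockout DT40 cells stably expressing hTDP1, seeded 400/well; qHTS titration format.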
# HT1080-NT tox – kills 2HG-producing HT-1080-NT fibrosarcoma cells | Potency, µM (titrated, usually from 46.1 µM), for the others: at the top dose activity, negative = less viability, actives largely listed as cytotoxic | HT-1080-NT fibrosarcoma viability, CellTiter-Glo ATP luminescence, 48 h | AID 686970 | 1.6% of 360,000 active;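 further: NT is the 2HG producing partner of a matched IDH1 knockdown line; potency means the concentration at half of the fitted maximal effect; 0% = DMSO-treated cells and -100% = media-only wells without cells; nearly all actives have a fitted effect of over 55% in size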
#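 Viability by CellTiter-Glo luminescence after 48 h compound exposure at 37C of HT-1080-NT cells (750/well, RPMI, 5% FBS). % activity scaled between DMSO wells and medium-only wells, then curve-fitted and categorized by curve class.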
# HT1080 IDH1KD tx – HT-1080 IDH1 knockdown cell toxicity (counter line). HT-1080 IDH1 knockdown viability, ATP luminescence, 48 h. 2% of 360,000 active. Potency, µM (top dose mostly 46.1 µM), without a hit: at the highest dose activity, negative = toxicity, hits mostly cytotoxic;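 further: potency means the concentration at half of the fitted maximal effect; 0% = DMSO wells and -100% = cell-free medium wells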
#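 Assay cells: HT-1080 with IDH1 knockdown, 750 per well, RPMI/5% FBS. Exposure: 48 h at 37 °C following 2 h pre-incubation. Read: CellTiter-Glo luminescence; fitted concentration-response, curve class assigned.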
# IL1B secr inh – blocks inflammasome-driven IL-1 beta release. THP-1 LPS/ATP IL-1B secretion, AlphaLISA, 16 h; hits give low values. activity change, % at 57.5 µM. 4.7% of 360,000 active. AID 743279; in the data active means activity change below about -50%; inconclusive means mostly about -30% to -49%
#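 Secreted IL-1B measured by AlphaLISA bead assay after 16 h compound exposure of THP-1 cells; compounds (final up to 57.5 uM) added 1 h before LPS (250 ng/mL) and ATP (1.25 mM) stimulation; lower signal means less secretion.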
# TDP1 cell noCPT – qHTS for Inhibitors of human tyrosyl-DNA phosphodiesterase 1 (TDP1): qHTS in cells in absence of CPT; DT40 Tdp1-/- hTDP1 cells, no CPT, ATP luminescence, 48 h; Potency, µM (series often up to 46.2 µM), for inactives: top-dose activity change, negative = growth inhibition, usual class: inhibitors; 15% of 420,000 active; AID 686978, 2013; further: potency means the concentration at half of the fitted maximal effect; nearly all actives have a fitted effect of over 55% in size
#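 Seeded 400 DT40-hTDP1 cells/well (vehicle DMSO, no 20 nM CPT); pinned compounds; ≥48 hr at 37 °C; CellTiter-Glo luminescence as viability measure.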
# Active calls of the source: *; ? = inconclusive; . = no result shown; ! = a repeat was not active; [ ] = another dose, or the depositor's remark. An excerpt weighted towards active compounds, which were near 19% of everything screened. Unless noted, the call rests on the fitted dose curve; in most records, active means well fitted curve in the direction sought with a large enough effect; inconclusive means small, poorly fitted or top-dose-only effect, or another doubt; inactive means no such curve, though single readings can be large; an effect the other way counts as inactive or inconclusive. Unless noted, on the % scale 0 is the no-effect control and ±100 the full control effect.
SMILES,DT40 TDP1 CPT,HT1080-NT tox,HT1080 IDH1KD tx,IL1B secr inh,TDP1 cell noCPT
O=S1(=O)C=C(Sc2nc3cc(Cl)ccc3o2)c2ccccc21,0.58µM*,5.2µM*,5.2µM*,-119*,0.46µM*
COc1ccc2sc3ccccc3c(=O)c2c1,8%,7%,0%,-1,6%
O=C1Nc2ccc(Br)cc2C1Cc1ccccc1F (centres undefined),38%,2%,-2%,19,5%
Fc1ccc(N2CCN(C(c3cccs3)c3nnnn3CCc3ccccc3)CC2)cc1 (centres undefined),?,19%,16%,-4,23µM*
COc1ccc(CN2C(=O)CCC2(C)c2nnnn2-c2c(C)cccc2C)cc1 (centres undefined),?,-2%,5%,33,?
O=C(CNc1cccc(S(=O)(=O)N2CCCC2)c1)Nc1ccc(F)c(F)c1,?,3%,-3%,-2,?
Cc1ccc(S(=O)(=O)NCCC(=O)NCc2ccc3c(c2)OCO3)cc1C,-11%,0%,6%,-9,-2%
O=C(CS(=O)(=O)c1ccccc1)Nc1ncc([N+](=O)[O-])s1,-3%,11%,14%,24,-9%
Nc1nnc(CCCCCc2nnc(N)s2)s1,7%,-2%,-4%,-2,-4%
O=C(CCC(=O)Nc1ccccc1)NNC(=O)C(c1ccccc1)c1ccccc1,-5%,-20%,?,-1,-18%
Cc1ccc2cc(C(c3nnnn3Cc3ccccc3)N3CCN(c4ccccc4)CC3)c(=O)[nH]c2c1 (centres undefined),13µM*,-3%,-2%,-21,?
CCN(CC)C1CCN(C(=O)c2cnn(-c3nccc(-c4ccccc4OC)n3)c2-c2ccco2)C1 (centres undefined),-2%[9.04 µM],.,.,.,-25%
COc1ccc(Nc2ccc(Cl)cc2)c(C(=O)O)c1,-9%,-9%,0%,2,-20%
Cc1ccccc1C(=O)N1CCC(C(=O)Nc2ccc(S(=O)(=O)N3CCOCC3)cc2)CC1,?,-2%,5%,27,?
CCC1CCCCN1CCCNC(=O)c1ccc2c(c1)sc1nc(-c3ccc(F)cc3)cn12 (centres undefined),4.1µM*,.,.,.,2.6µM*
O=C(CSC(=S)N1CCCC1)c1cc(Br)cc(Br)c1O,?,16µM*,-15%,-12,?
O=C1/C(=C\c2cccnc2)Sc2ccccc21,?,?,?,-26,21µM*
CC(=O)n1cc(Nc2ccc([N+](=O)[O-])cc2)c2ccccc21,?,-13%,-17%,17,?
Cc1ccc(C2CC(c3ccc(NS(C)(=O)=O)cc3)=NN2C(=O)c2ccco2)cc1 (centres undefined),-5%,-13%,-24%,-2,?
CCc1nc(-c2cc(S(=O)(=O)N3CCN(c4ccc(F)cc4)CC3)ccc2OC)no1,-13%,.,.,.,-15%
CS(=O)(=O)N1CCC(C(=O)Nc2cccc(Br)c2)CC1,6%,5%,3%,0,1%
CCCCOCCCNC(=O)C[C@@H]1C[C@@]2(C(=O)OCC)CCCC=C2N(Cc2ccc(Cl)cc2Cl)C1=O,?,?,?,-79*,18µM*
Cc1cc(C)cc(NC(=O)C(c2ccccc2)N2CCCC2)c1 (centres undefined),3.7µM*,3%,7%,?,2.9µM*
Cc1cccc(-c2noc(-c3ccccc3C(=O)NCc3ccco3)n2)c1,21µM*,-8%,-16%,?,21µM*
CCCCCCNC(=O)CCc1c(C)nc2nc(-c3cc(OC)cc(OC)c3)nn2c1C,?,.,.,.,16µM*
SMILES,DT40 TDP1 CPT,HT1080-NT tox,HT1080 IDH1KD tx,IL1B secr inh,TDP1 cell noCPT
Nc1nc(-c2ccccc2)nn1S(=O)(=O)c1ccccc1,7%,-12%,-4%,-4,-2%
CSc1ccc(CN2CCC(C)(Oc3ccc(-n4ccnc4)cc3)C2)cc1 (centres undefined),18µM*,?,-8%,?,18µM*
Cc1ccc(NC(=O)C(C)OC(=O)CCC2CCCCC2)cc1 (centres undefined),?,4%,19%,-16,?
CSc1ccc(-c2nc3cccc(C)n3c2Nc2ccc3c(c2)OCO3)cc1,?,.,.,.,18µM*
CCc1nc2ccc(C(=O)N(C)CCCN(C)C)cn2c1N(C=O)CCC(C)C,-16%,13%,6%,17,-9%
CCc1cc2c(=O)c(-c3nc4ccccc4n3C)coc2c(CN2CCN(C)CC2)c1O,0%,9%,2%,-4,-1%
CCCCNC(=O)c1sc2ncnc(N3CCc4ccccc4C3)c2c1C,15µM*,-14%,-10%,-12,8.2µM*
CC1CCC(NC(=O)c2ccc(CS(=O)(=O)c3c(Cl)cccc3Cl)o2)CC1 (centres undefined),15µM*,.,.,.,?
O=C(CCCOc1ccccc1)N1CCN(c2ccc(F)cc2)CC1,?,-2%,-6%,-16,18µM*
COc1cc(NC(=O)CCc2c(C)nc3cc(-c4ccccc4)nn3c2C)cc(OC)c1OC,?,.,.,.,21µM*
Nc1nc2c(ncn2CCC(CO)CO)c(=O)[nH]1,0.67µM*,.,.,.,1.7µM*
COC(=O)c1ccc[n+](CCc2c[nH]c3ccccc23)c1,16%,1%,8%,21,-8%
O=C(c1ccccc1C(=O)N1CCN(c2ccccc2)CC1)N1CCN(c2ccccc2)CC1,?,18%,3%,-5,?
CCN1CCN(CC(=O)Nc2ccc(S(=O)(=O)N3C(C)CCCC3C)cc2)CC1 (centres undefined),-5%,12%,8%,-9,?
CC(=O)Nc1ccc(S(=O)(=O)Nc2nc3c(s2)CCCC3)cc1,-18%,-3%,-7%,63,-22%
Cc1cccc(C(=O)NNC(=O)c2cc3cc4ccccc4nc3s2)c1,?,?,21µM*,-6,?
c1cncc(-c2cc(-n3ccnc3)ncn2)c1,?,.,.,.,-14%
